FBA Mtb inh = Mtb FBA enzyme inhibitors, primary screen, biochemical, fluorescence, strain H37Rv; AID 588726, 2011; inhibition, % at 1 µM; purified M. tuberculosis FBA, fluorescence read-out; Fructose-bisphosphate aldolase (Mycobacterium tuberculosis (strain ATCC 25618 / H37Rv)), …; 360,000 tested, 2.3% active; in the data active = inhibition above about 27%;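 also: 0% = vehicle and 100% = reference inhibitor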
Rv3671c inh = Rv3671c serine protease inhibitors, primary screen, biochemical, fluorescence polarization, M. tuberculosis H37Rv; AID 2606, 2010; 320,000 tested, 0.048% active; P9WHR9; inhibition, % at 5.96 µM; in the data active = inhibition above about 38%;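 also: extracellular domain of Rv3671c used as enzyme; 0% = enzyme with DMSO and 100% = no enzyme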
Target sequence (P9WHR9 whole entry, looked up, the tested form may be a part): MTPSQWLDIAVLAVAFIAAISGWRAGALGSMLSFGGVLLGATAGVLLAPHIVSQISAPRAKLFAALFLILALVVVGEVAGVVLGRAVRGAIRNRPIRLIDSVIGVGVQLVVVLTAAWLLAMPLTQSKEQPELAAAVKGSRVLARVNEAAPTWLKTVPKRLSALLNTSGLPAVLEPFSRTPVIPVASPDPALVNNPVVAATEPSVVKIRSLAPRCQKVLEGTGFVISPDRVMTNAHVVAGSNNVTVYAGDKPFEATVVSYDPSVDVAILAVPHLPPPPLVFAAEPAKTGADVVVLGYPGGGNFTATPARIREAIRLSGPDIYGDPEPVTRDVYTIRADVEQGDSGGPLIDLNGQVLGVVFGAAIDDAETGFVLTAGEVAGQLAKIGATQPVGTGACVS
Mtb UGM inh = M. tuberculosis UGM enzyme inhibitors, primary screen, biochemical, fluorescence polarization, single point; purified UGM, fluorescence polarization probe displacement; 320,000 tested, 0.06% active; UDP-galactopyranose mutase (Mycobacterium tuberculosis (strain ATCC 25618 / H37Rv)), …; AID 504406, 2011; inhibition, % at 10 µM; in the data active = inhibition above about 10%, passing the limit was not always enough
GDH-TPI counter = GDH-TPI coupling enzyme inhibitors, primary screen, artefact control for M. tuberculosis FBA inhibitor project, biochemical, absorbance, full deck. inhibition, % at 4.8 µM. GDH-TPI coupled enzyme counterscreen, NADH absorbance. 360,000 tested, 1.2% active; in the data active = inhibition above about 30%;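 also: 0% = DMSO wells and 100% = wells lacking the enzyme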
* marks the source's active call; other numbers are inactive results; x = not tested or not shown; + = active, no number; ! = not confirmed by another sample. In the library only some 3.5% were active in any assay of this set; here they are far more common.

SMILES	FBA Mtb inh	Rv3671c inh	Mtb UGM inh	GDH-TPI counter
O=C(Nc1nccs1)c1sc2cc(Cl)ccc2c1Cl	-4	-11	3	34*
COc1ccc(/C=C/C(=O)Nc2ccc(-n3nncc3-c3ccc(OC)c(OC)c3)cc2)cc1OC	-3	-224	4	36*
COCCn1c(O)c(/C=N/NC(=O)CSC(=S)N2CCCC2)c(=O)[nH]c1=S	-3	1	2	32*
CCc1nn(CC(=O)NCCCN2CCOCC2)c(=O)c2cc3c(OC)cccc3n12	112*	x	x	16
COc1ccc(CCC2(C)NC(=O)N(C(C)C(=O)N3c4ccccc4CC3C)C2=O)cc1 (centres undefined)	-1	1	2	1
Cc1ccc(CN2CCN(CC(=O)NCc3ccccc3)CC2)cc1	-2	x	0	20
CN1CCN(c2c(F)cc3c(=O)c(C(=O)O)cn4c3c2OCN4C)CC1	23	3	0	7
O=C(Cc1ccccc1)c1ccc(O)cc1O	3	x	x	38*
COc1cc(C2Nc3ccccc3C(=O)N2c2ccccc2)c(Br)cc1OCC(=O)O (centres undefined)	22	-3	3	4
COc1cccc(CN(C)C(=O)COc2cccc3c2OC(C)(C)C3)c1OC	6	x	x	-1
CCn1cc(-c2cc(C(=O)O)c3ccccc3n2)c(C)n1	130*	-10	1	8
COc1cccc2c1cc1c(=O)n(CC(=O)N3CCCCCC3)nc(C)n12	+	4	1	13
Cc1cc(-c2ccccc2)nc(N/N=C/c2ccc(N(C)C)cc2)n1	0	5	-5	31*
Cc1cccc(CN2[C@H](COC(=O)Nc3ccccc3)C=CS2(=O)=O)c1	-1	x	x	x
CC(=O)Oc1cc2oc(=O)cc(C)c2cc1Cl	+	-6	2	11
O=C(Cn1c(CN2CCCCC2)nc2ccccc2c1=O)NCc1ccco1	-1	-4	0	1
Cc1occc1-c1nnc(SCC(=O)NC2CCCCC2C)o1 (centres undefined)	3	x	x	10
C/C(=N/NC(N)=S)c1cc2ccc(O)cc2oc1=O	129*	-3	-1	-4
CC1(C)CC(N2CCN(Cc3ccccc3)CC2)=CC(=[N+]2CCCCC2)C1	0	-1	-3	64*
COc1cccc(CN2CCCC(C(=O)Nc3ccc(-c4cscn4)cc3)C2)c1 (centres undefined)	2	x	2	-8
O=[N+]([O-])c1ccc(N2CCSCC2)cc1	-12	-1	0	71*
COc1ccc(OCC(=O)N2CCC3(CC2)CC(=O)c2ccccc2O3)cc1	2	3	0	1
O=c1c(-c2nc3ccccc3s2)cccn1Cc1ccc(Cl)cc1	142*	-18	1	10
CC(=O)c1ccc(N2CCN(C(=S)Nc3cccc(F)c3)CC2)cc1	3	-9	0	35*
O=c1c2ccccc2nc(-c2ccccc2)n1-c1ccccc1	2	6	3	13
SMILES	FBA Mtb inh	Rv3671c inh	Mtb UGM inh	GDH-TPI counter
COc1cc(OC)cc(C(=O)N[C@H](C(=O)NCc2ccc(F)cc2)C(C)C)c1	-1	1	1	2
CCOC(=O)c1cc2c(=O)n3ccccc3nc2n(CCOC)c1=NC(=O)c1ccncc1	186*	-12	-2	10
COc1ccc(-c2cc3nc4c(c(N5CCC6(CC5)OCCO6)n3n2)CCC4)cc1	-2	-3	2	0
O=C(O)CC1S/C(=N/N=C/c2ccc(-c3ccc(Cl)c([N+](=O)[O-])c3)o2)NC1=O (centres undefined)	-2	9	5	17
NC(=O)c1nn(-c2ccccc2)nc1N	+	2	1	5
CCc1ccccc1NC(=O)CNC(=O)c1cc(C2CC2)nn1-c1ccccc1	1	-3	x	1
O=c1[nH]nc(-c2ccc[nH]2)[nH]1	-1	x	x	11
